GPT2 inhibitor = blocks human glutamate pyruvate transaminase 2 | 100,000 tested, 0.25% active | Recombinant GPT2, coupled pyruvate oxidase/HRP Amplex Red fluorescence | Potency, µM (doses to about 57.7 µM), hits mostly inhibitors | Q8TD30; note: nearly all actives have a fitted effect of over 60% in size
Target sequence (Q8TD30 whole entry, looked up): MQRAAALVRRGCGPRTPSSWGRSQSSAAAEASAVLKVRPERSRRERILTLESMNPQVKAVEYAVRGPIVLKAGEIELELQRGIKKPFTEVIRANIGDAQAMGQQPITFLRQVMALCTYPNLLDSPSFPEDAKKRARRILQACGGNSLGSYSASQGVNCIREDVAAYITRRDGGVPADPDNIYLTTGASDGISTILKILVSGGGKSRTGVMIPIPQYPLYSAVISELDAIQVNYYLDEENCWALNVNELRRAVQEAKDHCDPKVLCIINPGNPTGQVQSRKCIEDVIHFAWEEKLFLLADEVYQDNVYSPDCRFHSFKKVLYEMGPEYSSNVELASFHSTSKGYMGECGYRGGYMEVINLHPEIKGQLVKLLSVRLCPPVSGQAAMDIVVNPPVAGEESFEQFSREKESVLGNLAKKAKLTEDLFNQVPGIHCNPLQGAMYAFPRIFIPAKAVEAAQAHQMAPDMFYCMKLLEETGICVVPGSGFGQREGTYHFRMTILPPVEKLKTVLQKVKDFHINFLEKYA
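Fluorescence of coupled pyruvate oxidase/HRP/Amplex Red system (50uM Amplex, 30 min, dark) reports pyruvate formed by GPT2. Enzyme reaction: 10ng/uL GPT2, 2mM L-alanine, 250uM a-KG, 30 min room temperature, pH 7.5; 50uM AOA control.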
FLuc inh = blocks purified firefly luciferase enzyme activity; P08659; purified P. pyralis luciferase, luminescence, biochemical; Potency, µM (top dose mostly 115 µM), most hits filed as inhibitors; 76,000 tested, 2.5% active; AID 1347043; note: nearly all actives have a fitted effect of over 65% in size
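Luminescence read by CCD imaging after purified firefly luciferase (10nM final) was added to substrate buffer holding 10uM D-luciferin and 10uM ATP, pH 7.5, pre-dosed with compound.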
HEK293 tox = kills HEK 293 cells. HEK 293 viability, ATP luminescence (CellTiter-Glo), 48-72 h. 94,000 tested, 6.6% active. AID 1345083. Potency, µM (series often up to 115 µM), hits mostly inhibitors; note: nearly all actives have a fitted effect of over 60% in size
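Cells seeded first (HEK 293, 250 cells/well), then compound added by pintool. Incubation ran 48 or 72 hr at 37 degree Celsius. CellTiter-Glo was added and luminescence imaged after 10 min at room temperature.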
hNpr1 antagonist = blocks ANP-stimulated signaling of human Npr1 receptor; P16066; HEK293 hNpr1 GloSensor cGMP, ANP-stimulated luminescence; Potency, µM (top dose mostly 46.3 µM), actives largely listed as inhibitors; 76,000 tested, 1.6% active; AID 1347048; calls by dose curve; note: nearly all actives have a fitted effect of over 60% in size
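Compound pre-incubated 30 min at room temperature on GloSensor-loaded HEK293 cells stably carrying hNpr1 and the pGS-40F cGMP biosensor. Stimulation uses hNppA at 0.1 nM final; luminescence is taken at baseline and 20 min post-agonist.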
NIH3T3 tox = NIH 3T3 cell cytotoxicity; NIH 3T3 viability, CellTiter-Glo ATP luminescence, 48-72 h; Potency, µM (top dose mostly 96.7 µM), actives largely listed as inhibitors; 94,000 tested, 4.3% active; note: nearly all actives have a fitted effect of over 55% in size
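ATP-dependent luminescence (CellTiter-Glo) served as the viability signal for NIH 3T3 cells treated with compound for 48 or 72 hr at 37 °C.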
Hits are given with their value; 0 = inactive; ? = inconclusive; - = not tested or not shown; ! = not confirmed by another sample; [ ] = remark or other dose. Rows were chosen to be rich in hits. Some 10% of all compounds tested hit in one or more screens of this group. Unless noted, calls come from the whole dose curve; as a rule, active = well fitted curve in the direction sought with a large enough effect; inconclusive = small, poorly fitted or top-dose-only effect, or another doubt; inactive = no such curve, though single readings can be large; an effect the other way counts as inactive or inconclusive.

SMILES | GPT2 inhibitor | FLuc inh | HEK293 tox | hNpr1 antagonist | NIH3T3 tox
Cc1noc2c(N3CCN(Cc4ccccc4)CC3)cc(-c3ccsc3)nc12 | 0 | 0 | 56µM | 0 | ?
COc1ccccc1-c1cn2c(n1)CO[C@@H](CNC(=O)NC(C)C)C2 | 0 | 0 | 0 | 0 | 0
Cc1cn2nc(-c3nc(C4CCCN(C(=O)c5ccccc5)C4)no3)cc2c(=O)[nH]1 (centres undefined) | 0 | ? | 0 | 0 | 0
Cc1nn(-c2ccccc2)c(C)c1[C@@H]1C=C[C@@H](NCc2cccc(C#N)c2)C1 | 0 | 0 | 63.1µM | 0 | ?
O=C(NCCc1ccccc1F)c1ccc2nnc(-c3cccc(C(F)(F)F)c3)n2c1 | 0 | - | ? | - | 35µM
Cc1ccc(C)c(-n2nc(-c3c(C)nc4scc(CC(=O)NC5CCCCC5)n4c3=O)cc2C)c1 | 0 | 0 | ? | 0 | 40µM
O=C(NCC1CCN(c2cc(-c3ccccc3)[nH]n2)CC1)c1n[nH]c2c1CCCC2 | ? | ? | ? | ? | 32µM
COc1ccc(NC(=O)c2ccc3c(c2)N(C)C2CCCCCN2C3=O)cc1OC (centres undefined) | 0 | 0 | ? | 0 | ?
COc1ccc(-c2nc(-c3c(C)noc3C)cc3cc(CO)oc23)cn1 | 0 | 0 | ? | 0 | ?
Cc1cccc(-n2nc(-c3c(C)nc4scc(CC(=O)N5CCCCC5)n4c3=O)cc2C)c1C | 0 | 0 | 0 | 0 | 0
COc1ccccc1N1CCCc2ncc(C(=O)Nc3cccnc3)cc21 | ? | 0 | 100µM | 0 | ?
CN(C)Cc1cccc(-c2cc3c(ccn3Cc3ccncc3)c(N3CCOCC3)n2)c1 | 0 | 0 | 89.1µM | 0 | 39.8µM
Cc1cc(Cn2cc3c4c(cccc42)[C@H](CC(C)C)N[C@H](C(=O)NCc2ccccn2)C3)no1 | ? | 0 | 31.6µM | 0 | ?
CC1=C[C@@H](CN2CCC(O)CC2)[C@H](C(C)C)C[C@H]1Cc1nnc(C(C)(C)C)o1 | 0 | 0 | ? | 0 | ?
COc1ccc(CN2CC[C@@H](CO)N(C)c3nc(C)ccc3C2)cc1 | 0 | 0 | ? | 0 | 0
O=C1Nc2ccc(-c3ccc(Cl)cc3)cc2C(=O)N2CCN(C(=O)c3cccnc3)C[C@H]12 | 0 | 0 | 45µM | 0 | ?
Cc1cc(C(=O)N2CCCN(c3ccnc4ccnn34)CC2)ccc1Cl | 0 | - | 44.7µM | - | ?
O=C1Nc2ccc(-c3ccccc3)cc2C(=O)N2CCN(C(=O)c3cccnc3)C[C@H]12 | 0 | 0 | 0 | 0 | 0
Cc1ccc(N2C(=S)N[C@H]3[C@@H](O)[C@H](O)C[C@@H](C(=O)N4CCCCC4)[C@H]32)cc1 | 0 | 16µM | 0 | 0 | 0
CC(C)(O)CCc1cccc(C(=O)NCCCc2ccccn2)c1 | 0[11.5 µM] | ? | 0 | 0 | 0
Cc1ccc(-n2c(C3CCN(C(=O)c4ccc5cc[nH]c5c4)CC3)n[nH]c2=O)cc1 | 0 | 0 | 0 | 0 | 32µM
CSCc1ccc(C(=O)N2CCCC(O)(CN3CCCC3)C2)o1 (centres undefined) | 0 | 0 | ? | 0 | 0
CN1C(=O)C2(CCN(Cc3ccc(C(F)(F)F)cc3)C2)c2ccccc21 (centres undefined) | 0 | 0 | ? | 0 | 0
COc1ccc(Nc2ccnc(N3CCN(C(=O)NC4CCCC4)CC3)n2)cc1 | 0 | - | 45µM | - | ?
CCC1=C(C(=O)OC)C(c2ccc(C)cc2C)N2C(CC(=O)N3CCCCC3C)=CSC2=N1 (centres undefined) | 0 | 0 | ? | 0 | ?
SMILES | GPT2 inhibitor | FLuc inh | HEK293 tox | hNpr1 antagonist | NIH3T3 tox
O=C1CC(c2ccccc2)N(Cc2ccc(F)c(F)c2)CCCCCN1 (centres undefined) | 0 | 0 | ? | 0 | 39.8µM
O=C(NCc1cccc(C(F)(F)F)c1)c1cn2cc(-c3ccccc3)sc2n1 | ? | - | 45µM | - | 0
NC(=O)c1cccc(CN2CCC3(Cc4ccccc4N(C(=O)c4ccc(Cl)cc4)C3)C2)c1 (centres undefined) | ? | - | 35µM | - | ?
CC1CCC2C(C)(C)[C@H](O)CC[C@]2(C)C12Cc1c(O)cc3c(c1O2)CN(C(CCC(=O)O)C(=O)O)C3=O (some centres undefined) | 0 | - | - | - | -
O=C(c1nnc(COc2ccc(F)cc2)n1-c1ccccc1)N1CCC[C@@H]1C(c1ccccc1)c1ccccc1 | 0 | 0 | ? | 0 | 6.3µM
Cc1cc(OCCN(C)C)c(C)c2c1CC[C@@H]([C@H](C)C(=O)NCc1ccccc1)C2 | 0 | 0 | 50µM | 0 | 56µM
Cc1nn(-c2ccc(C(C)C)cc2)c(C)c1[C@@H]1C=C[C@@H](NCc2cccc(C#N)c2)C1 | 0 | ? | 25.1µM | 0 | ?
COc1ccc(OC)c(CNC(=O)COc2ccc(NC(=O)C3CC3)cn2)c1 | 0 | 0 | 0 | 0 | 0
COc1ccc(CC(=O)N2CCC3(C2)C(=O)N(CCc2ccccc2)c2ccccc23)cc1 (centres undefined) | 0 | 0 | 40µM! | 0 | ?
COc1ccc(CN2C(=O)[C@H](OC)[C@@H]2C2=CCN(C(=O)c3ccnn3C)CC2)cc1 | 0 | - | 0 | - | 0
O=C(NCc1ccccc1F)c1ccc2oc(-c3ccncc3)nc2c1 | 0 | - | ? | - | 0
COc1ccc(CN2CCCn3nc(C)c(-c4ccccc4C(C)C)c32)cc1O | 0 | 0 | 63.1µM | ? | 35.5µM
COc1ccc(-c2ccc(C(=O)Nc3ccccc3Cl)cc2)nn1 | - | - | ? | - | 0
Cn1ncc2c(C(=O)NC3CCOCC3)cc(-c3ccc(C(F)(F)F)cc3)nc21 | - | - | 0 | - | 0
C[C@@H](N)C(=O)N1CCC(C(=O)Nc2cccc(-c3cccc(Cl)c3)c2)CC1 | 0 | 0 | 40µM | 0 | 28µM
Clc1ccccc1C1(c2ccnc(NC3CC3)n2)CCNCC1 | 0 | 0 | ? | 0 | ?
CC(C)CNC(=O)N1CCCC(c2nc(CCOc3ccc(F)cc3)no2)C1 (centres undefined) | 0 | 0 | 40µM | 0 | ?
O=C(c1ccncc1)N1CCN(Cc2ccccc2-c2ccccc2F)CC1 | 0 | - | ? | - | ?
O=C(Nc1ccc(Cl)cc1)N1CCCN(c2ccc3nnc(C4CC4)n3n2)CC1 | - | - | 0 | - | 0
Cc1noc2c(NC(C)C)cc(-c3ccccc3)nc12 | 0 | 0 | ? | 0 | ?
Cc1ccc(-c2cc3c(=O)n(CCNC(=O)c4ccccc4F)ccn3n2)cc1C | 0 | 2µM | ? | 0 | 0
COCCN1C[C@H]2COc3ccccc3[C@H]2N(C(=O)COc2ccccc2)CCC1=O | - | - | 0 | - | ?
COc1ccc(F)cc1-c1cccc(C(=O)NCCNC(C)=O)c1 | 0 | - | 0 | - | ?
CCOC(=O)C1CCCN(C(=O)C2CCc3nnc(C4CCN([S+](=O)([O-])c5ccccc5Cl)CC4)n32)C1 (centres undefined) | 0 | - | 0 | - | 0
O=C1COc2ccc(-c3cn[nH]c3)nc2CN1Cc1ccccc1 | 0 | 0 | ? | 0 | 28µM
COc1cccc(-c2cc(C(=O)O)cc(S(=O)(=O)N3CCSCC3)c2)c1 | 0 | 0 | 0 | 0 | ?
COc1ccc(-c2cc(N3CCN(C(=O)c4cccc(Br)c4)CC3)n[nH]2)cc1 | 0 | 0 | ? | ? | ?
N#Cc1cccc(-c2c(C(=O)NCc3ccccc3F)nc3sccn23)c1 | 0 | - | 0 | - | 0
O=C(NCc1ccc(Cl)cc1)c1cc(-c2ccc(Cl)cc2Cl)c2nncn2n1 | 0 | - | ? | - | 35µM
